Bioassay records as filed in PubChem.
NOD2-RIPK2 inh = NOD2-RIPK2 protein interaction inhibition. O43353. inhibition, % at 4.98 µM. 360,000 tested, 0.38% active. CHO BLA complementation NOD2-RIPK2, CCF4 ratio; in the data active means inhibition above about 21%;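 further: 0% = vehicle only and 100% = reference blocker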
NTR1 agonist = agonists of human neurotensin receptor NTR1. P30989. NTR1-U2OS beta-arrestin-GFP spot imaging, agonist mode. activation, % at 20 µM. 330,000 tested, 0.17% active;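 active means activation at or above 40% of the spot to cytoplasm intensity ratio, with at least 20 cells analyzed; inconclusive means wells under 20 cells, flagged as cytotoxic or low count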;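 further: 0% = DMSO without peptide and 100% = 100 nM NTR1 peptide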
TLR4 MyD88 comp = TLR4-MyD88 interaction inhibition in cells | AID 861 | 200,000 tested, 0.18% active | O00206+Q99836 | HeLa CL3-4 TLR4/MyD88 BLA complementation, FRET ratio | inhibition, % at 8.4 µM; in the data active means inhibition above about 25%;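 further: 0% = vehicle and 100% = reference inhibitor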
Target sequence (O00206 whole entry, looked up): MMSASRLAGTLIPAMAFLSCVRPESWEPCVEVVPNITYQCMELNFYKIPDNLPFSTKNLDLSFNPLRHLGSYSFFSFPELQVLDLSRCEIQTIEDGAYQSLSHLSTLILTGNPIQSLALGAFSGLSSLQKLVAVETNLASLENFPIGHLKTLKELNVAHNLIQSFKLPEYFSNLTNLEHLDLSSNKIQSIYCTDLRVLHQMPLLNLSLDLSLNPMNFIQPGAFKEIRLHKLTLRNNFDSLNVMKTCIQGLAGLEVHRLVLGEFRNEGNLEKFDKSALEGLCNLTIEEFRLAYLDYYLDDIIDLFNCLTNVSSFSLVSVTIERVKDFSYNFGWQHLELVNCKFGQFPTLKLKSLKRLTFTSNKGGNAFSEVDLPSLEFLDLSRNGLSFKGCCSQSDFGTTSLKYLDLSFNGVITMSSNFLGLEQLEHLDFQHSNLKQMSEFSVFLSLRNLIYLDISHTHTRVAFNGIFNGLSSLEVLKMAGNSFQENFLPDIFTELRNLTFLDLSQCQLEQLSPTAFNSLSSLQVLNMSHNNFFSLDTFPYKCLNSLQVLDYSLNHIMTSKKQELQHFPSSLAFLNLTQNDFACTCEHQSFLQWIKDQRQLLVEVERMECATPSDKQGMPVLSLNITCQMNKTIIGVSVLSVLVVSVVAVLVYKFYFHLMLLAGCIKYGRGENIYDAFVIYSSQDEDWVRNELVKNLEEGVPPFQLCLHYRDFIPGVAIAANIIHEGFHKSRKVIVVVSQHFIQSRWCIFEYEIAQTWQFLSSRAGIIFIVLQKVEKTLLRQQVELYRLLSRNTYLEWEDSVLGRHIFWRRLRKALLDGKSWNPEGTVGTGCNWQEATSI
Target sequence (Q99836 whole entry, looked up): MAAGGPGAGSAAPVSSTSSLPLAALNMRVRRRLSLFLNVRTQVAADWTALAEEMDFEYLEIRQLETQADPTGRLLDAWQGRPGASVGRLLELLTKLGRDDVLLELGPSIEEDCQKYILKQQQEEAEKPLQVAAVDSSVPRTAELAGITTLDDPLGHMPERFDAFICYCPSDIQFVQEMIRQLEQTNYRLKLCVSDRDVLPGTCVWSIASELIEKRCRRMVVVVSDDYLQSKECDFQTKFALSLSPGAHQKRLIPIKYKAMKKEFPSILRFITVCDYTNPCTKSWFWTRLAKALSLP
Bfl-1 A1 inh = inhibitors of the anti-apoptotic protein A1, read as caspase activation; 330,000 tested, 0.066% active; MEF A1-2A-BIM cells, Caspase-Glo 3/7 luminescence, 3 h; percent of clofoctol response, vehicle zero; caspase activation, % (no concentration beside the values);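 active means over half of replicate activation scores above 10%, or exactly half above 10 with the replicate mean above 10; inconclusive means replicate mean below 10 yet half the replicates above 10; inactive means over half of replicates below 10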
TLR9-MyD88 block = blocks human TLR9 binding to MyD88; 340,000 tested, 0.21% active; inhibition, % at 4.98 µM; CHO BLA complementation TLR9-MyD88, CCF4 FRET ratio; Q9NR96+Q99836;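 active means inhibition above the mean over all tested compounds plus 3 SD, cut at about 21% in these data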;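 further: 0% = DMSO only wells and 100% = clavulanate BLA inhibitor control wells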
Beta2AR agonist = human beta-2 adrenergic receptor agonism by FAP; P07550; Am2.2-beta2AR cells, FAP receptor internalization, flow cytometry; response, % (concentration not given with the values); 340,000 tested, 0.43% active; AID 504454;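 active means response above a set limit, near 3 SD of response in nonfluorescent compounds, cut at about 42% in these data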
B2AR ag CP1 = activates human beta-2 adrenergic receptor; shares compounds with Beta2AR agonist; Am2.2-beta2AR cells, FAP surface receptor, flow cytometry; active compounds read low; percent response (surface receptor), % at 10 µM; 1,100 tested, 25% active;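 active means surface receptor percent response at or below 58%, roughly 3 SD from nonfluorescent compounds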
FAP fluor counter = counter-screen for beta-2AR agonists: fluorescence in Am2.2 cells | calls only at 10 µM | 1,100 tested, under 10 active | shares compounds with Beta2AR agonist | FAP fluorogen flow cytometry, fluorescence counterscreen; active compounds read low;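 active means percent response below a set limit in fluorescence channel 1 and below 50% in channel 8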
Starred values were filed as active, the others as inactive; i = inactive; ? = inconclusive; . = no result given; + = active, no number. An excerpt weighted towards active compounds, which were near 0.97% of everything screened.

SMILES	NOD2-RIPK2 inh	NTR1 agonist	TLR4 MyD88 comp	Bfl-1 A1 inh	TLR9-MyD88 block	Beta2AR agonist	B2AR ag CP1	FAP fluor counter
COc1cc(N2CCCC2)c(OC)cc1/C=C(/C#N)c1cccc(F)c1	-1.5	.	13.0	-0.7	-7.1	-527.7	.	.
O=c1[nH]c2ccccc2cc1CN(Cc1ccco1)S(=O)(=O)c1ccc(F)cc1	3.1	1.0	.	-1.3	-10.3	-13.4	142.2	i
CCOc1ccc2nc(NC(=O)CSc3nc4cccnc4n3C)sc2c1	1.2	1.6	-6.5	0.4	6.0	49.5*	89.0	i
CN(C(=O)c1ccc(NC(=O)Cc2cccc(NC(=O)C3CCN(C(=O)C4CCC4)CC3)c2)cc1)C1CC1	-16.9	.	.	.	-3.6	-7.6	113.3	i
Cc1ccc(Cn2c(=N)n(CC(=O)c3ccc([N+](=O)[O-])cc3)c3ccccc32)cc1	-5.2	11.7	10.1	1.2	2.5	99.6*	23.1*	+
Cc1ccc(C)c(S(=O)(=O)N2CCN(C(=O)C3CCN(C(=O)c4ccc(F)cc4)CC3)CC2)c1	-4.5	-0.8	.	0.5	-0.1	60.2*	111.5	i
CCCCOc1cccc(C(=O)Nc2ccc(NC(=O)c3ccco3)cc2)c1	-3.2	-0.6	.	0.0	-11.0	68.6*	34.6*	i
O=C(Cc1c(Cl)cccc1Cl)Nc1ccncc1Cl	-4.8	0.2	.	0.2	-12.7	-2.5	.	.
COC(=O)c1cc(S(=O)(=O)N2CCOCC2)c(Cl)cc1N1CCOCC1	-1.0	2.8	10.0	1.1	1.4	9.5	.	.
Cc1ncc(CN2CCCC(C(=O)Nc3ccc(-c4cccc(F)c4)cc3)C2)cn1 (stereo not given)	3.0	1.1	.	0.3	-8.1	90.7*	20.9*	i
N#Cc1c(N2CCCC2)nc(N)c2c(N)nc(N3CCCC3)cc12	0.2	0.6	-1.6	1.3	-1.7	45.6*	82.9	i
O=C(C1CCN(S(=O)(=O)N2CCOCC2)CC1)N1CCN(Cc2ccccc2)CC1	-5.7	0.0	2.1	0.3	-2.4	-4.2	.	.
O=C1/C(=C/c2ccc(O)c(O)c2)Oc2cc(O)ccc21	12.8	2.2	.	0.5	12.7	-75.3	.	.
O=C(NC1CCc2ccccc21)c1cc(COc2ccc(F)cc2Cl)on1 (stereo not given)	-0.1	1.7	15.5	0.3	-13.2	11.2	.	.
Cc1ccc(NC(=O)C(c2ccc(Cl)cc2)N2CCCCC2)cc1 (stereo not given)	3.3	.	8.6	.	1.5	46.8*	35.8*	i
O=C(C(c1ccccc1)c1ccccc1)N1CCN(c2ccccn2)CC1	1.8	2.6	-16.8	1.3	-6.6	113.3*	15.6*	i
Cc1ccc(NC(=O)CN(C)C(=O)Cc2ccc(Cl)c(Cl)c2)cc1	-6.5	2.7	.	-0.2	-5.7	-7.8	.	.
Cc1ccc(NC(=O)c2cc(N3C(=O)C=CC3=O)ccc2N2CCOCC2)cc1	-1.9	.	3.9	.	18.6	123.1*	42.3*	i
Nn1c(SCc2csc(-c3ccccc3)n2)nnc1-c1cccs1	-4.1	-0.9	6.0	0.0	5.6	-14.4	.	.
CC(C)NCC(O)c1cc(O)cc(O)c1 (stereo not given)	0.1	-1.7	.	0.2	-14.0	0.1	93.3	i
CC(Sc1nncs1)C(=O)Nc1ccc2c(c1)OCCO2 (stereo not given)	0.4	0.3	.	-0.3	-4.7	-2.2	.	.
CCCc1nc2oc3c(NCCCN(C)C)ncnc3c2c2c1CCCC2	2.7	5.6	.	0.8	.	18.0	151.7	i
C=CCn1c(-c2ccc(Cl)cc2)c[nH]c1=S	-19.6	-1.5	4.9	0.1	-5.5	.	108.9	i
CCOC(=O)c1ccccc1OC(=O)CS(=O)c1ccccc1[N+](=O)[O-] (stereo not given)	-2.7	0.9	4.3	0.2	2.0	1.0	.	.
O=C(NCn1ccc(=O)[nH]c1=S)c1ccccc1	-6.8	-1.1	0.5	0.5	-1.6	4.9	.	.
SMILES	NOD2-RIPK2 inh	NTR1 agonist	TLR4 MyD88 comp	Bfl-1 A1 inh	TLR9-MyD88 block	Beta2AR agonist	B2AR ag CP1	FAP fluor counter
COc1ccc(-n2ccnc(SCC(=O)NC3CCCCC3)c2=O)cc1	-7.6	0.5	.	-0.9	12.6	92.7*	103.3	i
CCCOc1cccc(C(=O)Nc2cccc(NC(=O)c3ccco3)c2)c1	-5.8	-2.0	-9.9	0.2	-7.2	-1.4	.	.
Cc1cccc(S(=O)(=O)Nc2ccc(-c3cn4ccccc4n3)cc2)c1	-1.9	-0.1	0.7	0.3	-9.6	78.9*	131.1	i
COc1cccc(NS(=O)(=O)c2ccc3c(c2)CCCN3C(C)=O)c1	-14.1	1.7	-3.9	0.5	-8.4	46.6*	115.8	i
C=CCN1C(=O)c2oc3ccccc3c(=O)c2C1c1ccc(O)c(OC)c1 (stereo not given)	-7.3	5.0	7.6	-0.3	-7.0	-13.6	123.2	i
CN(C)c1nc(SCc2ccccc2Cl)nc2c1CCCC2	-4.8	3.9	2.4	2.0	2.1	43.2*	130.8	i
CC(CCc1ccc(O)cc1)NCCC(c1ccccc1)c1ccccc1 (stereo not given)	18.4	9.8	.	1.3	18.6	15.8	68.7	i
Cc1cc2nc(-c3ccccn3)c(-c3ccccn3)nc2cc1C	3.7	-1.4	.	.	1.1	-6.0	.	.
CC(=O)O[C@H]1CC[C@@]2(C)C(CCC3C2CC[C@]2(C)OC(=O)CCC32)C1 (stereo not given in full)	-8.3	1.1	-5.7	0.7	-3.3	-5.9	.	.
O=C(COc1ccc(S(=O)(=O)N2CCCCC2)cc1Cl)N1CCCC1	1.3	-0.6	.	-1.2	-19.2	-8.6	.	.
CC(=O)Nc1ccc(Nc2cc(C(C)C)nc3c(-c4ccccc4)c(C)nn23)cc1	-2.3	26.2	.	-0.7	-9.8	51.9*	66.6	i
COc1ccc(-c2nc(NC(=O)c3cc(C(C)(C)C)nn3C)sc2C)cc1	5.4	9.0	-4.7	0.6	-6.0	29.4	80.3	i
CCN(Cc1ccccc1)S(=O)(=O)c1cc(C(=O)NC(C)C2CC3CCC2C3)ccc1OC (stereo not given)	-4.7	2.2	-12.8	-0.2	-3.4	48.9*	51.7*	i
COc1ccc(NC(=O)Cn2nnc(-c3ccccc3NC(=O)C3CC3)n2)cc1	7.2	-0.9	7.8	1.2	5.8	-1.0	118.6	i
O=C(c1cc(-c2ccc(Cl)cc2)n(-c2cc(Cl)ccc2Cl)n1)N1CCOCC1	-15.8	2.9	0.2	-0.2	-0.7	61.6*	129.3	i
CCOc1ccccc1N=NC1C(=O)N(C(N)=S)N=C1C (stereo not given)	1.9	13.6	.	-0.2	2.9	-1.5	86.0	i
CC(C)Cc1nc2oc3c(NCC(C)O)ncnc3c2c2c1CCCC2 (stereo not given)	4.8	12.7	.	-0.6	2.3	-3.2	110.0	i
